Values joined by “and” are separate entries in the source; they are usually repeats but may differ in a detail not shown here. Equal values may be shown once. Among all 5,500 compounds or so, about 2,000 (36%) were called active. About 18% were inconclusive and are not listed. Rule as the data show it: active = normalized growth mostly below about 0.91 (no sharp cut-off); inconclusive = no clear call, values can overlap the other calls; inactive = mostly above about 0.92. This is one part of the list.
Test: chemical genetic growth profiling, strain panel (AID 1159580);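 also: tested at 20 µM; growth read once vehicle control cultures reached saturation at 30 °C; 1 = growth at the plate median or of vehicle wells; lower values mean less growth of the strain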
Settings: S. cerevisiae deletion strains, growth OD

Measured: normalized growth

NC(N)=O
active: locus YJR043C, strain POL32, hits give low values 1.17 [resistant]
inactive: locus YAL013W, strain DEP1, hits give low values 1.02 | locus YAL021C, strain ccr4, hits give low values 1.02 | locus YAL026C, strain drs2, hits give low values 1.01 | locus YAL030W, strain snc1, hits give low values 1.02 | locus YBL061C, strain skt5, hits give low values 1.02 | locus YBR009C, strain hhf1, hits give low values 0.978 | locus YBR021W, strain FUR4, hits give low values 0.953 | locus YBR023C, strain chs3, hits give low values 1.02 | locus YBR171W, strain sec66, hits give low values 1.03 | locus YBR229C, strain ROT2, hits give low values 0.989 | locus YBR231C, strain swc5, hits give low values 1.03 | locus YBR279W, strain paf1, hits give low values 1.01 | locus YCL011C, strain gbp2, hits give low values 0.992 | locus YCL016C, strain dcc1, hits give low values 0.984 | locus YCL029C, strain bik1, hits give low values 0.991 | locus YCL061C, strain MRC1, hits give low values 1.03 | locus YCL069W, strain vba3, hits give low values 1 | locus YCR088W, strain abp1, hits give low values 1.01 | locus YDL005C, strain med2, hits give low values 1.01 | locus YDL035C, strain GPR1, hits give low values 1.01 | locus YDL040C, strain nat1, hits give low values 1.01 | locus YDL074C, strain BRE1, hits give low values 1.07 | locus YDL101C, strain DUN1, hits give low values 1 | locus YDL134C, strain PPH21, hits give low values 1 | locus YDL185W, strain tfp1, hits give low values 0.983 | locus YDL192W, strain arf1, hits give low values 0.994 | locus YDR001C, strain nth1, hits give low values 1.02 | locus YDR069C, strain doa4, hits give low values 1.04 | locus YDR101C, strain arx1, hits give low values 0.997 | locus YDR137W, strain rgp1, hits give low values 1.03 | locus YDR150W, strain NUM1, hits give low values 1.01 | locus YDR159W, strain sac3, hits give low values 0.965 | locus YDR162C, strain NBP2, hits give low values 1.04 | locus YDR195W, strain ref2 1.03 | locus YDR297W, strain sur2, hits give low values 1.01 | locus YDR318W, strain mcm21, hits give low values 0.998 | locus YDR334W, strain swr1, hits give low values 1.01 | locus YDR335W, strain msn5, hits give low values 1.01 | locus YDR388W, hits give low values 0.985 | locus YDR392W, strain spt3, hits give low values 0.959 | locus YDR502C, strain sam2, hits give low values 0.997 | locus YEL003W, strain gim4, hits give low values 1.01 | locus YEL037C, strain rad23, hits give low values 1.01 | locus YEL061C, strain CIN8 (second series), hits give low values 1.01 | locus YEL061C, strain CIN8, hits give low values 1.05 | locus YER015W, strain faa2, hits give low values 1.02 | locus YER016W, strain bim1, hits give low values 0.984 | locus YER110C, hits give low values 0.989 | locus YER111C, strain swi4, hits give low values 1.01 | locus YER155C, strain BEM2 (second series), hits give low values 1.01 | locus YER155C, strain BEM2, hits give low values 0.988 | locus YER167W, strain BCK2, hits give low values 0.983 | locus YFR010W, strain ubp6, hits give low values 1.01 | locus YGL078C, strain dbp3, hits give low values 0.988 | locus YGL086W, strain mad1, hits give low values 0.99 | locus YGL167C, strain pmr1, hits give low values 1.02 | locus YGL173C, strain kem1, hits give low values 1.02 | locus YGL227W, strain vid30, hits give low values 1.02 | locus YGL240W, strain doc1, hits give low values 1.03 | locus YGL248W, strain PDE1, hits give low values 1 | locus YGL253W, strain hxk2, hits give low values 1.01 | locus YGR078C, strain PAC10, hits give low values 1.03 | locus YGR135W, strain pre9, hits give low values 1 | locus YGR229C, strain SMI1, hits give low values 1.03 | locus YGR252W, strain gcn5, hits give low values 0.986 | locus YHR013C, strain ard1, hits give low values 0.998 | locus YHR027C, strain rpn1, hits give low values 1.01 | locus YHR030C, strain SLT2, hits give low values 0.986 and 1.01 | locus YHR079C, strain IRE1 (second series), hits give low values 0.991 | locus YHR079C, strain IRE1, hits give low values 1.01 | locus YHR094C, strain hxt1, hits give low values 0.996 | locus YHR129C, strain ARP1, hits give low values 0.998 | locus YHR142W, strain chs7, hits give low values 1.02 | locus YHR200W, strain rpn10, hits give low values 0.994 | locus YIL066C, strain RNR3, hits give low values 1.01 | locus YIL073C, strain SPO22, hits give low values 1.02 | locus YIL125W, strain kgd1, hits give low values 0.987 | locus YIR030C, strain dcg1, hits give low values 0.99 | locus YJL092W, strain hpr5, hits give low values 1.01 | locus YJL095W, strain BCK1 (second series), hits give low values 1.03 | locus YJL095W, strain BCK1, hits give low values 1.05 and 1.01 | locus YJL115W, strain asf1, hits give low values 1.01 | locus YJL129C, strain trk1, hits give low values 1.03 | locus YJL134W, strain LCB3, hits give low values 0.99 | locus YJL154C, strain vps35, hits give low values 1.01 | locus YJL164C, strain tpk1, hits give low values 0.985 | locus YJL166W, strain qcr8, hits give low values 1.02 | locus YJL168C, strain set2, hits give low values 0.98 | locus YJL187C, strain SWE1 (second series), hits give low values 1 | locus YJL187C, strain SWE1, hits give low values 1.02 | locus YJR066W, strain TOR1, hits give low values 0.951

— PubChem BioAssay AID1159580 (chemical genetic matrix, 2015)
